Pf apPOL block – Pf-apPOL DNA polymerase inhibition; inhibition, % at 10 µM; Recombinant Pf-apPOL, molecular beacon fluorescence, 1.5 h; AID 1794808; 0.25% of 210,000 active
mHTT-CaM PPI inh – disrupts binding of mutant huntingtin to calmodulin | inhibition, % at 15 µM | AlphaScreen His-mHTT/GST-CaM binding, luminescence | P42858 | 3.6% of 190,000 active;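 further: 0% = both proteins with DMSO and 100% = one protein alone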
Starred values were filed as active, the others as inactive; i = inactive; x = not tested or not shown. The entries come from a sample that favours hits as a whole. No stated cut-off is given here; in the data, active means inhibition above about 50%; inactive means the rest.

SMILES	Pf apPOL block	mHTT-CaM PPI inh
O=C(CC(c1ccccc1)c1ccccc1)NCC1(O)CCOCC1	-5	-5
Cc1ccc2nc(/C(C#N)=C/c3ccc(-c4ccc5c(c4)C(=O)NC5=O)o3)[nH]c2c1	-4	68*
COc1ccc(NC(=O)C2CC(=O)N(CCc3c[nH]c4ccc(C)cc34)C2)cc1 (stereo unspecified)	-2	36
C=C1CCN([C@@H](CC(C)C)C(=O)NCc2ccc(Cl)c(Cl)c2)S(=O)(=O)c2ccccc21	-1	99*
COc1cc(NC(=O)N2CCn3cccc3C2Cc2ccccc2)cc(OC)c1 (stereo unspecified)	-6	27
CCc1nnc2c(Oc3ccccc3)nc3ccccc3n12	-2	-2
O=C(Nc1nc(-c2ccccn2)cs1)c1ccc([N+](=O)[O-])o1	-55	74*
CC(=O)N1CCC2(CC1)N=C(c1ccc(C)c(C)c1)CC(c1cc(Cl)ccc1O)N2 (stereo unspecified)	-2	63*
COC(CNC1CCCc2c1[nH]c1ccc(C)cc21)OC (stereo unspecified)	16	18
Cc1ccc(S(=O)(=O)NC(C)C)cc1[N+](=O)[O-]	-1	2
COc1ccc(CCNC(=O)CCn2c(=O)[nH]c3ccsc3c2=O)cc1OC	-3	-1
C=CCSc1nnc2c(n1)OC(c1ccc(OCC)cc1)N(C(C)=O)c1ccccc1-2 (stereo unspecified)	-9	55*
COc1ccccc1NC(=O)CSc1nc(-c2ccccc2)cn1-c1ccccc1OC	1	34
Cc1ccc(-c2nn(-c3ccccc3)cc2C2SCC(=O)N2Cc2ccccc2)o1 (stereo unspecified)	4	94*
CCCC(=O)N1CCCC(c2nc(-c3ccccc3)n[nH]2)C1 (stereo unspecified)	2	-5
COc1ccc(C=C2c3cc([N+](=O)[O-])cc([N+](=O)[O-])c3-c3c2cc([N+](=O)[O-])cc3[N+](=O)[O-])cc1	1	100*
Cc1ccccc1C(=O)N1CCCC(c2ccnc(-c3ccc(F)cc3)n2)C1 (stereo unspecified)	0	73*
Clc1ccc(Nc2nc(NCCCn3ccnc3)nc3nc[nH]c23)cc1	-10	99*
CCOc1ccc(C2=C/C(=C/c3ccc(C)c(OC)c3)C(=O)O2)cc1	3	-14
CC(C)C1C(=O)N(Cc2cn(Cc3ccco3)nn2)CCS(=O)(=O)N1Cc1ccc(-c2ccc(F)cc2)cc1 (stereo unspecified)	-5	69*
O=C(CC1CCN(S(=O)(=O)c2cccs2)CC1)NCc1ccccc1	-3	-8
CCc1ccccc1NC(=O)c1ccc(N(Cc2ccccc2Cl)S(C)(=O)=O)cc1	2	-1
COc1ncnc2c1C(c1cccc([N+](=O)[O-])c1)c1c(OC)ncnc1O2	-6	7
Cc1ccc(C)c(OCC(=O)NCc2ccco2)c1	-4	2
N#CC(C#N)=C1C(Cl)=C(N2CCCCC2)c2ccccc21	3	56*
SMILES	Pf apPOL block	mHTT-CaM PPI inh
COc1cccc2c1OC(c1ccc(F)c(F)c1)N1N=C(c3ccco3)CC21 (stereo unspecified)	-18	14
Cc1cc(C)nc(SCCCn2c(=O)[nH]c3ccccc32)n1	-2	18
COc1ccc(NC(=O)C(=O)NCc2ccc(OCc3ccccc3)cc2)c(OC)c1	-1	-4
CNC(=O)c1ccc(C(=O)c2cc(OC)ccc2OC)cc1	-1	-5
O=C(COc1ccc(Cl)cc1Cl)NC1CC(=O)N(C2CC2)C1 (stereo unspecified)	-14	-13
O=C(Nc1ccccc1F)N1CC2CCCN2c2ccccc21 (stereo unspecified)	-4	24
CCC(C)NC(=O)CSc1nc2n[nH]c(C)c2c(=N)n1-c1ccc(C)cc1 (stereo unspecified)	2	54*
CCCc1cc(C2CCCN2C(=O)Cc2cccc(F)c2)no1 (stereo unspecified)	-3	-2
CC(=O)Nc1ccc(-c2cn3nc(-c4ccccc4)sc3n2)cc1	0	58*
CC1=NN(c2ccc(I)cc2)C(=O)/C1=C/c1ccc(N(C)C)cc1	-1	57*
O=C1CC(c2ccccc2)Sc2ccccc2N1Cc1ccccc1 (stereo unspecified)	-5	80*
Cc1ccccc1NC(=O)Cn1nc(N2CCCC(C)C2)c2ccccc2c1=O (stereo unspecified)	-1	3
O=C(Nc1nnc(SCc2cn3ccccc3n2)s1)C1CCC1	3	-3
CCn1c(CCNC(=O)c2cccc(N(C)C)c2)nc2c(C)cccc2c1=O	1	59*
CC(Oc1ccccc1F)C(=O)NCCN1CCCCC1 (stereo unspecified)	-3	-1
Cc1ccc(NC(=O)C2CCN(c3nccc(C)n3)CC2)cc1	0	-11
COc1cccc(N(C(C)=O)C2=C(NC3CCCCC3)C(=O)c3ccccc3C2=O)c1	6	62*
NC1=C(Nc2ccccc2)C(=O)c2ccccc2C1=O	-6	93*
COc1ccc(OC)c(C2=NOC(C(=O)Nc3cc(Br)ccc3O)C2)c1 (stereo unspecified)	0	2
COc1ccc(/C=c2\sc3nc(-c4ccc(Br)cc4)nn3c2=O)cc1	19	6
COc1ccc(C)cc1NC(=O)N1CCCCCC1c1cccs1 (stereo unspecified)	1	-13
O=C(c1ccc(OCC2CCCN(C(=O)C3(c4ccccc4)CC3)C2)cc1)N1CCOCC1 (stereo unspecified)	1	6
CCOc1nccnc1N1CCC(N(C)C(=O)c2ccco2)C1 (stereo unspecified)	-2	19
NC(=O)COc1ccc(/C=C2\NC(=O)NC2=O)cc1	-2	2
Cc1nc(NC(=O)C2CCCN(c3ccc(-n4cccn4)nn3)C2)sc1C (stereo unspecified)	-8	94*
SMILES	Pf apPOL block	mHTT-CaM PPI inh
Cc1ccc(CNC(=O)N2CCc3nc4cc(-c5ccccc5Cl)[nH]n4c(=O)c3C2)cc1	4	53*
O=C(Cn1nc2c(cc1=O)CCCC2)Nc1cccc(Cl)c1	0	3
O=C(NCc1ccc(C(F)(F)F)cc1)C1CCN(c2cncnc2N2CCCC2)CC1	4	83*
CCOc1ccc2c(C)nc(N=C(N)NC(=O)CC)nc2c1	-1	-5
O=C(CSc1ncnc2ccccc12)Nc1cc(C(F)(F)F)ccc1Cl	-5	-2
CCOc1cc(CNc2cccc(Cl)c2C)ccc1OC	0	-9
NCCNC1CCS(=O)(=O)C1 (stereo unspecified)	-1	-4
Cn1c(=O)c(N2CCN(C(=O)c3ccccc3Cl)CC2)nc2ccncc21	1	4
COc1ccc(NC(=O)CN2CCN(C3c4ccccc4-c4ccccc43)CC2)cc1Cl	1	40
CC1CN(CC(O)COc2ccc(C34CC5CC(CC(C5)C3)C4)cc2)CC(C)O1 (stereo unspecified)	0	18
COc1ccc(CNc2ccccc2SC)cc1OC	3	15
Cn1ccc2c(-c3ccc(F)nc3)cc3c(c21)C1CCC3C1 (stereo unspecified)	5	28
O=C(NCc1ccccc1)c1cn2c(n1)CCCC2	-2	1
O=C(Nc1ccc(Br)cc1)c1nc[nH]c1C(=O)O	-3	80*
C=CCN1N=C(NC(=O)c2cccc(Br)c2)SC=C1c1ccccc1	-11	55*
COc1ccc(C2=NN(C(C)=O)C(c3ccc(Cl)cc3)C2)cc1 (stereo unspecified)	-4	x
CCOc1ccccc1C(=O)NC1CC1	-2	-3
COc1ccc(C2Oc3ccccc3C3CC(c4cccs4)=NN32)cc1O (stereo unspecified)	10	52*
COc1ccc(-c2ccc(CN3C(C(C)C)C(=O)N(Cc4cn(Cc5ccco5)nn4)CCS3(=O)=O)cc2)cn1 (stereo unspecified)	-27	38

Screening results deposited in PubChem by University of Kansas High Throughput Screening Laboratory.
